Measured values from the supplement of paper PMC8773631.
“And” between values parts separate entries of the source, which are not always exact repeats. Identical values can stand only once. Counter-ions that a name gives are not always drawn. ± gives the uncertainty stated by the source.

What follows are molecules tested on NCC-MFS5-C1 (assay: cell viability relative to DMSO control; higher = less growth inhibition). Settings: 10 µM; treatment time: 3 days.
Experimental: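 NCC-MFS5-C1 myxofibrosarcoma cells (1x10^4 per well, 384-well) were treated on day 2 with 10 µM of each drug. On day 5, viability was read by CCK-8 absorbance at 450 nm and normalised to the DMSO control (%), n = 2.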

Compared with `Nc1cccc2c1C(=O)N(C1CCC(=O)NC1=O)C2=O` (stereo unspecified) [Pomalidomide], `O=C1NC(=O)[C@@H](c2cn3c4c(cccc24)CCC3)[C@@H]1c1c[nH]c2ccccc12` [Tivantinib (ARQ 197)] is lower in cell viability: 97.7 ± 6.4% for the first, 48.3 ± 1.5% for the second.

Going from `CC(C)c1nc(CN(C)C(=O)N[C@@H](CCN2CCOCC2)C(=O)N[C@H](CC[C@H](Cc2ccccc2)NC(=O)OCc2cncs2)Cc2ccccc2)cs1` [Cobicistat (GS-9350)] to `CC(C)C[C@H](NC(=O)[C@H](Cc1ccccc1)NC(=O)c1cnccn1)B(O)O` [Bortezomib (PS-341)], the cell viability falls from 61.5 ± 0.43% to 4.89 ± 1.4%.

`C=CC(=O)Nc1cc2c(Nc3ccc(F)c(Cl)c3)ncnc2cc1OCCCN1CCOCC1` [Canertinib(CI-1033)] and `COc1cc2ncnc(Nc3ccc(F)c(Cl)c3)c2cc1NC(=O)/C=C/CN1CCCCC1` are within error of each other in cell viability: 84.2 ± 5% for the first, 82.9 ± 3.8% for the second.

Going from `CCS(=O)(=O)N1CCN(c2ccc(Nc3ncc(C(N)=O)c(NC4CC4)n3)cc2)CC1` to `COc1cc2nccc(Oc3ccc(NC(=O)NC4CC4)c(Cl)c3)c2cc1C(N)=O` [Lenvatinib (E7080)], the cell viability rises from 61.5 ± 1.8% to 75.4 ± 0.93%.

Going from `COc1cc([C@@H]2c3cc4c(cc3[C@@H](O[C@@H]3O[C@@H]5CO[C@@H](c6cccs6)O[C@H]5[C@H](O)[C@H]3O)[C@H]3COC(=O)[C@H]23)OCO4)cc(OC)c1O` [Teniposide] to `COc1cc(Nc2ncc(F)c(Nc3ccc4c(n3)N(COP(=O)(O)O)C(=O)C(C)(C)O4)n2)cc(OC)c1OC` [Fostamatinib (R788)], the cell viability falls from 76.7 ± 4.4% to 29.5 ± 0.8%.

First: CC[C@@]1(O)C(=O)OCc2c1cc1n(c2=O)Cc2cc3c(CN(C)C)c(O)ccc3nc2-1 [Topotecan HCl]
Second: CC#CCn1c(N2CCC[C@@H](N)C2)nc2c1c(=O)n(Cc1nc(C)c3ccccc3n1)c(=O)n2C [Linagliptin]
The cell viability of the first is lower: 33.3 ± 5.3% for the first, 92.8 ± 5.3% for the second.

Going from `CC1=C(CC(=O)O)c2cc(F)ccc2/C1=C\c1ccc([S+](C)[O-])cc1` (stereo unspecified) [Sulindac] to `CCN(CC)CCNC(=O)c1c(C)[nH]c(/C=C2\C(=O)Nc3ccc(F)cc32)c1C` [Sunitinib], the cell viability falls from 103.76 ± 0.032% to 67.9 ± 9.6%.

`NC(=O)NO` [Hydroxyurea] and `O=C(O)C1(C(=O)O)CCC1.[NH2-].[NH2-].[Pt+2]` [Carboplatin] are within error of each other in cell viability: 71.3 ± 11% for the first, 83.7 ± 2.2% for the second.

Going from `C[C@@H](CN1CC(=O)NC(=O)C1)N1CC(=O)NC(=O)C1` [Dexrazoxane] to `C/C(=C\c1csc(C)n1)[C@@H]1C[C@@H]2O[C@]2(C)CCC[C@H](C)[C@H](O)[C@@H](C)C(=O)C(C)(C)[C@@H](O)CC(=O)N1`, the cell viability falls from 122.6 ± 1.1% to 51.24 ± 0.45%.

`COc1ccc(/C=C/C(=O)Nc2ccccc2C(=O)O)cc1OC` [Tranilast] and `CC(=O)Oc1ccccc1C(=O)O` [Aspirin] are within error of each other in cell viability: 80.2 ± 2.5% for the first, 81.4 ± 1.1% for the second.

`Nc1[nH]cnc2ncnc1-2` [Adenine HCl] and `Nc1nc(F)nc2c1ncn2[C@@H]1O[C@H](COP(=O)(O)O)[C@@H](O)[C@@H]1O` [Fludarabine Phosphate] are within error of each other in cell viability: 98.1 ± 6.5% for the first, 104 ± 3.5% for the second.

First: CC(C)(C)c1cc(NC(=O)Nc2ccc(-c3cn4c(n3)sc3cc(OCCN5CCOCC5)ccc34)cc2)no1 [Quizartinib (AC220)]
Second: COc1cc(OC)cc(N(CCNC(C)C)c2ccc3ncc(-c4cnn(C)c4)nc3c2)c1 [Erdafitinib]
The cell viability of the first is higher: 57.8 ± 2.7% for the first, 33.1 ± 2% for the second.

Compared with `O=C(CCBr)N1CCN(C(=O)CCBr)CC1` [Pipobroman-D8], `C[C@]12CC[C@@H]3c4ccc(O)cc4C[C@@H](CCCCCCCCC[S+]([O-])CCCC(F)(F)C(F)(F)F)[C@H]3[C@@H]1CC[C@@H]2O` (stereo partly specified) [Fulvestrant] is lower in cell viability: 108 ± 6.2% for the first, 74.38 ± 0.27% for the second.

`O=S(=O)(O)CCS` [Mesna] and `O=P(O)(O)C(O)(Cn1ccnc1)P(=O)(O)O` [Zoledronic Acid] are within error of each other in cell viability: 76.99 ± 0.32% for the first, 84.5 ± 7.6% for the second.

Going from `COc1c2ccoc2cc2oc(=O)ccc12` [Bergapten] to `Cc1ccc(-c2cc(C(F)(F)F)nn2-c2ccc(S(N)(=O)=O)cc2)cc1` [Celecoxib], the cell viability falls from 105 ± 18% to 72.1 ± 10%.

Compared with `CC(=O)O[C@]1(C(C)=O)CC[C@H]2[C@@H]3C=C(C)C4=CC(=O)CC[C@]4(C)[C@H]3CC[C@@]21C` [Megestrol Acetate], `CC(C)C(=O)Nc1ccc([N+](=O)[O-])c(C(F)(F)F)c1` [Flutamide] is lower in cell viability: 93.9 ± 4% for the first, 78.3 ± 6% for the second.

Compared with `Clc1ccc(Nc2nnc(Cc3ccncc3)c3ccccc23)cc1` [Vatalanib (PTK787) 2HCl], `Nc1nc(CC(=O)Nc2ccc(CCNC[C@H](O)c3ccccc3)cc2)cs1` [Mirabegron] is higher in cell viability: 59.1 ± 0.89% for the first, 82.5 ± 4.6% for the second.

With `C#Cc1cccc(Nc2ncnc3cc(OCCOC)c(OCCOC)cc23)c1` [Erlotinib HCl (OSI-744)] the cell viability was 81.6 ± 1%.

In the case of `CC(=O)c1c(C)c2cnc(Nc3ccc(N4CCNCC4)cn3)nc2n(C2CCCC2)c1=O`, the cell viability is reported as 50.3% and 42.8%.
